Assay results as given in PubChem BioAssay.
Calls of active or inactive are those of the source. Unless noted, how the calls were made is not given here.

Tests used:
[1] = resazurin metabolic signal in HepG2 cells – cell-based, resazurin fluorescence, 24 h, PK04 Diversity Set, profiling panel (AID 1172); settings: HepG2 viability, higher = more signal
[2] = budding yeast growth changes without added modifier – OD600, strain BY4716, 24 h, basal condition, primary screen (AID 1173); settings: S. cerevisiae BY4716 growth, OD600, 24 h; higher = more signal, called active from +8 up or from −8 down
[3] = viability profiling in MM1S myeloma cells – cell-based, resazurin fluorescence, basal, 24 h, PK04 Diversity Set, profiling panel (AID 1174); settings: higher = more signal, called active from +8 up or from −8 down;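 further: MM1S multiple myeloma cell line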
[4] = biological target: Dihydroorotate dehydrogenase (quinone), mitochondrial (Plasmodium falciparum (isolate 3D7)) (UniProt Q08210); test: inhibition of P. falciparum DHODH – biochemical, C-terminal His tag, absorbance 600 nm, primary screen (AID 1175); settings: PfDHODH enzyme, DCIP absorbance 600 nm; higher = more signal, called active from +8 up or from −8 down;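 further: recombinant parasite enzyme with a five histidine tag at its C terminus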
[5] = inhibition of PAO1 biofilm formation – strain PAO1, LB-PBS medium, absorbance 600 nm, primary screen (AID 1176); settings: P. aeruginosa PAO1 growth/biofilm, A600, 12 h; higher = more signal
[6] = growth modulation of vineyard yeast isolate – strain RM11-1a, OD600, basal, 24 h, primary screen (AID 1177);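 further: cultures grown under basal conditions with no added stressor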; settings: S. cerevisiae RM11-1a growth, OD600, 24 h; higher = more signal, called active from +8 up or from −8 down
[7] = growth of efflux-deficient E. coli DRC39 – strain DRC39, OD650, 24 h, E. coli filamentation inducers, primary screen (AID 1178);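 further: growth measured as culture turbidity by optical density at 650 nm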; settings: E. coli DRC39 acrAB, higher = more signal, called active from +8 up or from −8 down
[8] = growth of efflux-deficient E. coli DRC39 – strain DRC39, OD650, 48 h, E. coli filamentation inducers, primary screen (AID 1179);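 further: screen aims at cell division blockers that make cells filament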; settings: E. coli DRC39 delta-acrAB growth, higher = more signal, called active from +8 up or from −8 down
[9] = viability profiling in RPMI8226 myeloma cells – cell-based, resazurin fluorescence, basal, 24 h, PK04 Diversity Set, profiling panel (AID 1180); settings: higher = more signal;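 further: RPMI8826 multiple myeloma cell line at 5000 cells per well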
[10] = biological target: E3 ubiquitin-protein ligase XIAP (Homo sapiens) (UniProt P98170); test: small molecules binding XIAP protein – biophysical, small-molecule microarray, fluorescence 635 nm, primary screen (AID 1181); settings: higher = more signal;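 further: score merges 667 nm emission and signal to noise over triplicate slides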
[11] = test system: XIP peptide (Xip251-270) binding; test: XIP fragment 251-270 binding compounds – biochemical, small-molecule microarray, fluorescence 635/667 nm, 0.1 µg/mL protein, primary screen (AID 1182); settings: fluorescent protein binding, 635 nm, higher = more signal, called active from +8 up or from −8 down
XIP peptide (Xip251-270) = test: compounds binding XIP fragment 251-270 – biochemical, small-molecule microarray, fluorescence 635/667 nm, 0.5 µg/mL protein, primary screen (AID 1183); settings: fluorescence 635 nm, higher = more signal
[12] = blood-stage malaria parasite viability loss – strain 3D7, DAPI fluorescence, 100 nL, primary screen (AID 1184);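 further: parasites grown inside human red blood cells in medium with human serum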; settings: P. falciparum 3D7 growth, 3 d, higher = more signal
[13] = biological target: Homeobox protein Hox-A13 (Mus musculus) (UniProt Q62424); test: disruptors of Hoxa13 oligonucleotide interaction – biochemical, fluorescence polarization, labeled oligonucleotide, primary screen (AID 1185); settings: Hoxa13:DNA binding, 15 min, higher = more signal, called active from +8 up or from −8 down
[14] = blockers of DNA damage checkpoint Chk1 activation – imaging, HeLa, hydroxyurea, phospho-Chk1 antibody, percent positive cells, primary screen (AID 1186); settings: hydroxyurea-induced phospho-Chk1 immunofluorescence imaging, higher = more signal
[15] = blockers of DNA damage checkpoint Chk1 activation – imaging, HeLa, hydroxyurea, phospho-Chk1 nuclear intensity, primary screen (AID 1187); settings: hydroxyurea-induced phospho-Chk1 immunofluorescence imaging, higher = more signal

Dihydroorotate dehydrogenase (quinone), mitochondrial (Plasmodium falciparum (isolate 3D7)), sequence (Q08210 whole entry, looked up): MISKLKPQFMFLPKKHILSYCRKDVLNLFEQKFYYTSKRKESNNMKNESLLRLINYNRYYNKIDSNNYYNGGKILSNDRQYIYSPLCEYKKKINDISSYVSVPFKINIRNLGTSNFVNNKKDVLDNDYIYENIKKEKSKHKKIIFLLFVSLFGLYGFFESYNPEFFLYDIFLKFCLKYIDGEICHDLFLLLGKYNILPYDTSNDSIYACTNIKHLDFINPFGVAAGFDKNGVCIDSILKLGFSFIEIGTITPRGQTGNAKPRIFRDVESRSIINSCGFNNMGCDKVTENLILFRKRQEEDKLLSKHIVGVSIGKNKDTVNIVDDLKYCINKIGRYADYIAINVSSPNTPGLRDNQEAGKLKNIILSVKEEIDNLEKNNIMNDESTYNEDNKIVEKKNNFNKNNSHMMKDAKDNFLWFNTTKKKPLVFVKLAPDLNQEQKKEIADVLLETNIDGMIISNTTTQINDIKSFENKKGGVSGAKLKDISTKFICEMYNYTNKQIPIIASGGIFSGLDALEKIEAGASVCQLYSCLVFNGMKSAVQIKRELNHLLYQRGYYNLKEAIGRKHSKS
E3 ubiquitin-protein ligase XIAP (Homo sapiens), sequence (P98170 whole entry, looked up, the tested form may be a part): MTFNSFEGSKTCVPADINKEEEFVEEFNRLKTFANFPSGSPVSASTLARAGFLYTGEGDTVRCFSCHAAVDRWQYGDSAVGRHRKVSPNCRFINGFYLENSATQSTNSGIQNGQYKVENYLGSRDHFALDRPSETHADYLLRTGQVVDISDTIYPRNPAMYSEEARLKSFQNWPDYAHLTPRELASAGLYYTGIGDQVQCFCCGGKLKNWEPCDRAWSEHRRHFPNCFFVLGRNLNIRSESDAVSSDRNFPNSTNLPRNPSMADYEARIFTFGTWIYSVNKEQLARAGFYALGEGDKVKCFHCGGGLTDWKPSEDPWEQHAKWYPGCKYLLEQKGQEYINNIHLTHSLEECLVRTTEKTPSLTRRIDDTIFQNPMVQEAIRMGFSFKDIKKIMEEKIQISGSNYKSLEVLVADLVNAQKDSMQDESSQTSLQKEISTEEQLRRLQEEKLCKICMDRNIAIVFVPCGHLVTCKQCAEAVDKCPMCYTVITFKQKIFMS
Homeobox protein Hox-A13 (Mus musculus), sequence (Q62424 whole entry, looked up): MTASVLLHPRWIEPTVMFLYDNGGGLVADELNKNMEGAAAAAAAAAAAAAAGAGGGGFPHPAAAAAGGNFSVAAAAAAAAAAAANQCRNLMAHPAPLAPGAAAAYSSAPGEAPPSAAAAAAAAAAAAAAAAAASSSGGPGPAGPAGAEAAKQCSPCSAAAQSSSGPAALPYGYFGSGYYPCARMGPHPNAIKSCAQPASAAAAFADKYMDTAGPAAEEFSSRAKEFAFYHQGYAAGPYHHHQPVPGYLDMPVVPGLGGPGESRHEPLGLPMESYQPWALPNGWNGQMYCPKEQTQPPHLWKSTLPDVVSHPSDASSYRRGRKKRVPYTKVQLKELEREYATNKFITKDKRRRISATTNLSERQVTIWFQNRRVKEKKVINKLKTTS

Row | Compound | z-score [1] | z-score [2] | z-score [3] | composite z-score [4] | z-score [5] | z-score [6] | z-score [7] | z-score [8] | z-score [9] | composite z-score [10] | composite z-score [11] | composite z-score (XIP peptide (Xip251-270)) | z-score [12] | z-score [13] | z-score [14] | z-score [15]
1 | C=C(/C(=C/C[C@@H](OC(=O)c1ccncc1)c1ccccc1OCCO)c1cnc2ccccc2c1)C(C)C | -1.11 | -18.3 (active) | -0.807 (inactive) | -6.99 (inactive) | 0.485 (inactive) | -21.9 (active) | -0.328 (inactive) | -0.805 (inactive) | -0.365 | 0.326 | 0.509 (inactive) | 0.723 | -2.55 | -4.63 (inactive) | 0.864 (inactive) | 0.737 (inactive)
2 | Cc1ccc(S[C@]2(C(=O)NCC(C)C)CC(=O)N(C3CCCCC3)[C@@H]2c2ccc(CO)cc2I)cc1 | 0.33 | -1.05 (inactive) | 0.0989 (inactive) | -0.0804 (inactive) | -0.81 (inactive) | -0.115 (inactive) | 0.12 (inactive) | 0.598 (inactive) | -0.693 | -0.0559 | 1.4 (inactive) | 0.254 | -1.82 | -3.86 (inactive) | 0.263 (inactive) | 0.746 (inactive)
3 | CCCN1C(=O)[C@@]2(Cc3ccccc3)N=C(c3ccc(OCCCO)cc3)O[C@H]2c2ccccc21 | 0.167 | -2.03 (inactive) | -1.66 (inactive) | -0.319 (inactive) | 1.02 (inactive) | 0.673 (inactive) | 0.248 (inactive) | -0.319 (inactive) | -1.57 | -0.206 | 1.19 (inactive) | 0.808 | -2.38 | -4.39 (inactive) | 0.276 (inactive) | 0.555 (inactive)
4 | COCCOC(=O)N1C(=O)[C@@]2(c3cc(C#Cc4ccc(OC)cc4)ccc31)[C@H](C(N)=O)[C@H]1C(=O)O[C@H](c3ccccc3)[C@H](c3ccccc3)N1[C@@H]2c1ccc(OCCO)cc1 | 0.0456 | 1.61 (inactive) | -1.41 (inactive) | -0.0352 (inactive) | 1.71 (inactive) | 2.42 (inactive) | -0.315 (inactive) | -0.697 (inactive) | -1.82 | -0.157 | 0.283 (inactive) | 0.721 | -2.35 | -1.11 (inactive) | 0.0311 (inactive) | 0.239 (inactive)
5 | [N-]=[N+]=Nc1ccccc1[C@@H]1OC(c2ccc(OCCCO)cc2)=N[C@]1(CCS(=O)(=O)c1ccccc1)C(=O)NCc1ccccc1 | -0.287 | 1.18 (inactive) | -0.37 (inactive) | -2.59 (inactive) | 0.727 (inactive) | 1.4 (inactive) | 0.439 (inactive) | 1.01 (inactive) | -0.893 | 0.125 | 1.44 (inactive) | 0.629 | -2.27 | -1.05 (inactive) | -0.228 (inactive) | -0.184 (inactive)
6 | C[N+](C)(C)CCCC[C@@H]1NC(=O)[C@H]2C[C@@H](C(=O)NCCCCCCN)[C@@H](c3cccc(OCCO)c3)N2C1=O | -2.69 | -0.707 (inactive) | 0.45 (inactive) | -0.114 (inactive) | 1.18 (inactive) | -0.0241 (inactive) | -0.678 (inactive) | -1.35 (inactive) | 0.652 | 0.194 | 1.25 (inactive) | 0.527 | -0.997 | -2.38 (inactive) | -0.699 (inactive) | -0.146 (inactive)
7 | C=CC[C@]1(C(=O)NCC(O)CO)N=C(c2ccc(OCCCO)cc2)O[C@H]1c1ccccc1N=[N+]=[N-] (some centres undefined) | 0.662 | -0.746 (inactive) | -0.302 (inactive) | 1.13 (inactive) | 0.755 (inactive) | 0.329 (inactive) | 0.769 (inactive) | -0.579 (inactive) | 0.245 | -0.106 | 2.54 (inactive) | 0.159 | -2.3 | -3.71 (inactive) | -0.353 (inactive) | -0.236 (inactive)
8 | CC(C)N1CC=CC23O[C@@H]4C=CCOC(=O)[C@@H]4[C@H]2C(=O)N(CCCCCCO)[C@@H]3C1=O (some centres undefined) | 0.821 | 0.562 (inactive) | -0.581 (inactive) | -1.07 (inactive) | 0.165 (inactive) | -0.21 (inactive) | 0.412 (inactive) | 0.24 (inactive) | 0.704 | 0.0342 | -0.0725 (inactive) | -0.262 | -0.511 | -3.69 (inactive) | 0.477 (inactive) | 0.454 (inactive)
9 | C[C@]12C(=O)N(CCCO)[C@@H]3C(=O)N(c4ccc(Cl)cc4)CC=CC31O[C@@H]1/C=C\CCCOC(=O)C12 (some centres undefined) | -0.468 | -0.0146 (inactive) | -0.291 (inactive) | 0.0021 (inactive) | -0.553 (inactive) | -0.965 (inactive) | -0.477 (inactive) | -0.464 (inactive) | -0.217 | 0.734 | -0.232 (inactive) | -0.271 | 0.571 | -6.08 (inactive) | -0.647 (inactive) | -0.0294 (inactive)
